Here are results for 38 compounds from PubChem BioAssay AID1233 (SRMLSC, 2008).

Measured potencies and affinities stand elsewhere. A number with no mark means an inactive call.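 How the source made its calls: active means a dose-response curve fit returns a half-maximal inhibitory concentration, extrapolated values included; inactive means the fit returns no such concentration.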

The target in this test is HMG-CoA reductase [Enterococcus faecalis] (UniProt Q9FD70). Description: class II HMG-CoA reductase inhibition potency – biochemical, Enterococcus faecalis, confirmation (AID 1233).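 Further: 0% = full reaction carrier wells and 100% = background wells lacking mevalonate.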 The settings on record: purified E. faecalis HMGR, NADPH absorbance 340 nm kinetics; series mostly up to 100 µM; inhibition: at the top concentration.
Take `Cc1c(NC(=O)CN2C(=O)c3ccccc3S2(=O)=O)c(=O)n(-c2ccccc2)n1C`: the “inhibition” value is 1.92%.
For the compound `O=[N+]([O-])c1ccc(N/N=C/c2ccc(O)c(O)c2O)c(S(=O)(=O)N2CCOCC2)c1`, the “inhibition” value is -14%.
As to `Cc1cccc(C)c1N1CCN(C(=O)N2CCCCC2)CC1`, the “inhibition” value was -2.11%.
As for `CCC(=O)N/N=C(\C)CC(=O)Nc1ccccc1-c1ccccc1`, the figure is 1.25%.
The value for `CN(CCOC(=O)c1cccc(Br)c1)C(C)(C)C` was -4.97%.
As for `N#CC(c1ccc(Cl)cc1)c1nc2ccccc2nc1C(F)(F)F` (stereo not drawn), the figure is -0.91%.
`Cc1nc(Nc2nc3ccccc3o2)nc2c1CCC2`: the “inhibition” value was -0.84%.
As for `CCN(Cc1ccncc1)Cc1c(O)ccc2cc(Br)ccc12`, the figure is -1.49%.
As for `CC(=O)N(C)c1nc(N)n(-c2ccccc2)n1`, the figure is -3.93%.
As for `COc1cccc(C(=O)CN2C3=NCCCN3c3ccccc32)c1`, the figure is -4.22%.
Turning to `Cc1nn(Cc2ccc(Cl)cc2)c(Cl)c1/C=N/NC(=O)CNc1ccccc1F`, the “inhibition” value is -2.81%.
The value for `NS(=O)(=O)c1ccc(N2C(=O)C3C4CC(C(Br)C4Br)C3C2=O)cc1` (stereo not drawn) was -8.3%.
The value for `COc1cc(OC)c(OC)cc1/C=N/NC(=S)NCCN1CCOCC1` was -0.02%; that for `CN(Cc1ccccc1)c1nc(N)nc(Cl)c1C=O` was -3.89%.
Consider `COc1ccccc1C(=O)NNC(=O)c1ccc(NC(=O)c2ccccc2)cc1`, for which the “inhibition” value was -6.29%.
As for `O=C1c2ccccc2C(=O)N1CCN1CCCCC1`, the figure is -7.22%; as for `O=C(N/N=C/c1ccc2c(c1)OCO2)c1ccc(NS(=O)(=O)c2cccs2)cc1`, -1.17%.
Regarding `O=C(OCC(=O)N1CCN(C(=O)c2ccco2)CC1)c1cc(-c2ccco2)nc2ccccc12`, the “inhibition” value was -0.43%.
For the compound `CCOc1cccc2cc(C(N)=O)c(=NCc3ccccc3)oc12`, the “inhibition” value is -4.04%.
The value for `Cc1ccc(C)c(N=Cc2ccc(-c3ccc([N+](=O)[O-])cc3)o2)c1` was -5.67%.
The value for `Cn1c(SCC(=O)c2ccc(F)cc2)nnc1-c1cccnc1` was -1.32%; that for `CCOC(=O)c1ccc(Nc2nc(C(=O)OCC)nc3ccccc23)cc1` was -2.7%.
The value for `CC(C)N(C(=O)Cn1cnc2cc([N+](=O)[O-])ccc2c1=O)C(C)C` was -1.92%; that for `CCc1nnc(NC(=O)CN2CCN(c3nc(-c4ccccc4)cs3)CC2)s1` was -3.15%; that for `Cc1cccc(Nc2nnc(SCC(=O)Nc3ncc(C(F)(F)F)cc3Cl)s2)c1C` was -4.11%.
`COc1cccc(-c2nnc3sc(-c4cccs4)nn23)c1`: the “inhibition” value is -8.43%.
For the compound `CC(=O)NC(Cc1cccc(F)c1)C(=O)NC1CCN(c2ncccc2[N+](=O)[O-])CC1` (stereo not drawn), the “inhibition” value is -11.6%.
For the compound `OCC1CCCN(C(=S)Nc2ccc(Nc3ccccc3)cc2)C1` (stereo not drawn), the “inhibition” value is -3.22%.
The value for `Cc1ccc(C(=O)CC2(O)C(=O)N(C)c3ccccc32)s1` (stereo not drawn) was -4.08%.
Turning to `Cc1ccc(C(=O)NCc2ccccc2)c(F)c1F`, the “inhibition” value is -0.35%.
The value for `CCCC(=O)Nc1sc(C(=O)Nc2cccc(N)c2)c(C)c1C(=O)OC` was -0.06%; that for `Cc1ccccc1-c1oc(C)c(C)[n+]1[O-]` was -3.5%; that for `CCC(=O)Nc1ccc2c(c1)nc(CN1CCCCC1)n2C` was -3.15%.
`Cc1ccc2nc(-c3sc4nc(C)ccc4c3N)[nH]c2c1`: the “inhibition” value was -3.66%.
The value for `CCOc1ccc(OCCCC(=O)Nc2nc3ccccc3[nH]2)cc1` was -5.68%; that for `CN(C=O)CP(=O)(O)CN1CCCCC1` was -2.44%.
The value for `O=C(COC(=O)/C=C/c1ccco1)Nc1ccc(F)cc1Cl` was -0.84%; that for `O=C(COC(=O)c1cc(S(=O)(=O)N2CCCCC2)ccc1N1CCOCC1)NC1CCS(=O)(=O)C1` (stereo not drawn) was -3.58%.
